# Test results reported in PubChem BioAssay (NCATS).
# Several values for one entry are separate records, joined by “and”; a condition that tells them apart may be missing. Equal entries are not always repeated. Records with an inconclusive call do not appear. A call without a number means that no potency is given here. Some structures have more than one record in an assay (separate samples or runs), and their calls can disagree. A number with no mark means an inactive call. Activity calls are given as the source filed them. Calls follow the shape of the dose curve; as a rule, active = well fitted inhibition curve with a large enough effect; inconclusive = small, poorly fitted or top-dose-only effect; inactive = flat fitted curve, though single readings scatter.
# What was measured:
# GB4 = test: qHTS profiling for inhibitors of Plasmodium falciparum proliferation (AID 504749); conditions: P. falciparum in erythrocytes, SYBR Green DNA, 72 h; series mostly up to 28.7 µM
# How it was run: (§1)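 P. falciparum-infected erythrocytes (0.3% parasitemia, 2.5% hematocrit final) were exposed to compounds for 72 h at 37 C in 5% CO2, then lysed with SYBR Green buffer overnight at room temperature; parasite DNA fluorescence was normalized to artemisinin and DMSO controls.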
# HB3 = test: as above; conditions: P. falciparum in erythrocytes, SYBR Green DNA, 72 h; series mostly up to 28.7 µM
# How it was run: as §1
# ICS = test: as above; conditions: P. falciparum in erythrocytes, SYBR Green DNA, 72 h; series mostly up to 28.7 µM
# How it was run: as §1
# JCK = test: as above; conditions: P. falciparum in erythrocytes, SYBR Green DNA, 72 h; series mostly up to 28.7 µM
# How it was run: as §1
# N140 = test: as above; conditions: P. falciparum in erythrocytes, SYBR Green DNA, 72 h; series mostly up to 28.7 µM
# How it was run: as §1
# P93_24 = test: as above; conditions: P. falciparum in erythrocytes, SYBR Green DNA, 72 h; series mostly up to 28.7 µM
# How it was run: as §1
# P94_40 = test: as above; conditions: P. falciparum in erythrocytes, SYBR Green DNA, 72 h; series mostly up to 28.7 µM
# How it was run: as §1
# PAD = test: as above; conditions: P. falciparum in erythrocytes, SYBR Green DNA, 72 h; series mostly up to 28.7 µM
# How it was run: as §1
# PC15 = test: as above; conditions: P. falciparum in erythrocytes, SYBR Green DNA, 72 h; series mostly up to 28.7 µM
# How it was run: as §1
# PC26 = test: as above; conditions: P. falciparum in erythrocytes, SYBR Green DNA, 72 h; series mostly up to 28.7 µM
# How it was run: as §1
# PC49 = test: as above; conditions: P. falciparum in erythrocytes, SYBR Green DNA, 72 h; series mostly up to 28.7 µM
# How it was run: as §1
# SC27B = test: as above; conditions: P. falciparum in erythrocytes, SYBR Green DNA, 72 h; series mostly up to 28.7 µM
# How it was run: as §1
# TAB109 = test: as above; conditions: P. falciparum in erythrocytes, SYBR Green DNA, 72 h; series mostly up to 28.7 µM
# How it was run: as §1
# TAB113 = test: as above; conditions: P. falciparum in erythrocytes, SYBR Green DNA, 72 h; series mostly up to 28.7 µM
# How it was run: as §1
# TAB165 = test: as above; conditions: P. falciparum in erythrocytes, SYBR Green DNA, 72 h; series mostly up to 28.7 µM
# How it was run: as §1
# W2 = test: as above; conditions: P. falciparum in erythrocytes, SYBR Green DNA, 72 h; series mostly up to 28.7 µM
# How it was run: as §1
# CRL-7250 = normal cell line; test: Cytotoxic Profiling of Annotated Libraries Using Quantitative High-Throughput Screening (AID 1296008); conditions: Five cell lines viability, CellTiter-Glo ATP luminescence, 48-72 h; max response: active compounds read low
# How it was run: (§2)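 Compounds were pin-transferred onto cells and incubated 48 or 72 hr at 37 degree Celsius, 95% humidity. CellTiter-Glo was added, plates sat 10 min at room temperature, then ATP-coupled luminescence was imaged as the viability read-out.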
# HEK293 = test: as above; conditions: Five cell lines viability, CellTiter-Glo ATP luminescence, 48-72 h; max response: active compounds read low
# How it was run: as §2
# HaCat = test: as above; conditions: Five cell lines viability, CellTiter-Glo ATP luminescence, 48-72 h; max response: active compounds read low
# How it was run: as §2
# KB-3-1 = test: as above; conditions: Five cell lines viability, CellTiter-Glo ATP luminescence, 48-72 h; max response: active compounds read low
# How it was run: as §2
# Also: nearly all actives have a fitted effect of over 60% in size.
# Potency is read from the fitted curve at half-maximal effect.
structure (smiles),measurement,setting,value
CC(=O)CCCCn1c(=O)c2c(ncn2C)n(C)c1=O,Potency,GB4,inactive
same,Potency,HB3,inactive
same,Potency,ICS,inactive
same,outcome,JCK,inactive
same,Potency,N140,inactive
same,outcome,P93_24,inactive
same,Potency,P94_40,inactive
same,outcome,PAD,inactive
same,outcome,PC15,inactive
same,Potency,PC26,inactive
same,outcome,PC49,inactive
same,Potency,SC27B,inactive
same,outcome,TAB109,inactive
same,Potency,TAB113,inactive
same,Potency,TAB165,inactive
same,Potency,W2,inactive
same,max response,CRL-7250,-2.71% and -0.425%
same,max response,HEK293,-3.31%
same,outcome,HEK293,inactive
same,max response,HaCat,-9.06%
same,outcome,HaCat,inactive
same,max response,KB-3-1,-13.9%
same,outcome,KB-3-1,inactive
Cc1ccccc1C(C(=O)NC1CCCCC1)N(C(=O)Cn1ccnc1C)c1cccc(F)c1 (configuration not stated),max response,CRL-7250,-5.16%
same,outcome,CRL-7250,inactive
same,max response,HEK293,-0.939%
same,outcome,HaCat,inactive
same,max response,KB-3-1,1.35% and 1.14%
N[C@H](CSC(c1ccccc1)(c1ccccc1)c1ccccc1)C(=O)O,max response,CRL-7250,-7.2%
same,Potency,HEK293,9.35 µM (active)
same,outcome,HaCat,inactive
O=C(O)c1cc(-c2ccccc2)nc2ccccc12,Potency,GB4,inactive
same,Potency,HB3,inactive
same,Potency,ICS,inactive
same,outcome,JCK,inactive
same,Potency,N140,inactive
same,outcome,P93_24,inactive
same,Potency,P94_40,inactive
same,outcome,PAD,inactive
same,outcome,PC15,inactive
same,Potency,PC26,inactive
same,outcome,PC49,inactive
same,Potency,SC27B,inactive
same,outcome,TAB109,inactive
same,Potency,TAB113,inactive
same,Potency,TAB165,inactive
same,Potency,W2,inactive
same,max response,CRL-7250,-0.325% and 3.3% and 1.79%
same,max response,HEK293,-6.89%
same,outcome,HEK293,inactive
same,max response,HaCat,-15.6%
same,outcome,HaCat,inactive
same,max response,KB-3-1,-3.95% and -19% and 4.62%
N#CC(=C(N)Sc1ccccc1N)C(C#N)=C(N)Sc1ccccc1N,max response,CRL-7250,-7.68%
CN(C)CCC(c1ccccc1)c1ccccn1 (configuration not stated),Potency,GB4,7.57 µM (active)
same,Potency,HB3,inactive
same,Potency,ICS,inactive
same,outcome,JCK,inactive
same,Potency,N140,inactive
same,outcome,P93_24,inactive
same,outcome,PAD,inactive
same,outcome,PC15,inactive
same,Potency,SC27B,inactive
same,Potency,TAB113,inactive
same,Potency,TAB165,inactive
same,Potency,W2,4.26 µM (active)
same,max response,CRL-7250,-4.39%
same,max response,HEK293,-3.33%
same,outcome,HEK293,inactive
same,outcome,HaCat,inactive
same,max response,KB-3-1,-8.17% and 1.69%
CC[C@]1(O)C[C@@H]2CN(CCc3c([nH]c4ccccc34)[C@@](C(=O)OC)(c3cc4c(cc3OC)N(C=O)[C@@H]3C45CCN4CC=C[C@](CC)([C@H]45)[C@@H](OC(C)=O)[C@]3(O)C(=O)OC)C2)C1 (some centres not stated),max response,CRL-7250,-20.2%
COc1ccc(C2CC(c3ccccc3)=NN2c2ccc(S(N)(=O)=O)cc2)cc1 (configuration not stated),Potency,CRL-7250,10.5 µM (active)
same,max response,CRL-7250,-2.01%
same,max response,HaCat,3.54% and 1.7%
same,max response,KB-3-1,-15.8%
COc1ccc2cc(-c3nc(-c4ccc(S(C)=O)cc4)[nH]c3-c3ccncc3)ccc2c1 (configuration not stated),max response,CRL-7250,-4.22%
same,outcome,CRL-7250,inactive
same,max response,HaCat,-7.74%
same,outcome,HaCat,inactive
same,max response,KB-3-1,4.38%
Clc1ccc(Cn2c(CN3CCCC3)nc3ccccc32)cc1,Potency,HB3,inactive
same,outcome,JCK,inactive
same,Potency,N140,inactive
same,Potency,P94_40,inactive
same,outcome,PAD,inactive
same,outcome,PC15,inactive
same,outcome,PC49,inactive
same,Potency,SC27B,inactive
same,outcome,TAB109,inactive
same,Potency,TAB113,inactive
same,Potency,TAB165,inactive
same,max response,CRL-7250,-0.466%
same,outcome,CRL-7250,inactive
same,max response,HEK293,-18%
same,max response,HaCat,-16.9%
same,outcome,HaCat,inactive
same,max response,KB-3-1,4.33% and 5.03%
O=C(CCN1CCN(C(=O)OCc2cc(Cl)cc(Cl)c2)CC1)c1ccc2[nH]c(=O)oc2c1,max response,CRL-7250,-14.6%
same,outcome,CRL-7250,inactive
same,Potency,HEK293,9.2 µM (active)
same,max response,HEK293,-21.4%
same,max response,HaCat,-8.98% and -29.3%
same,max response,KB-3-1,-3.38% and 0.622%
Cc1ccc(/C=N/NC(=O)c2ccccc2Oc2ccccc2)o1,max response,CRL-7250,-0.512%
same,Potency,HEK293,20.9 µM (active)
same,max response,HaCat,-2.81%
